The values that follow come from PubChem BioAssay (NCATS).

Holding throughout (assay): qHTS profiling for inhibitors of Plasmodium falciparum proliferation (AID 504749); further: nearly all actives have a fitted effect of over 60% in size
Details in all cases: P. falciparum in erythrocytes, SYBR Green DNA, 72 h; series mostly up to 28.7 µM
Background: qHTS replaces the single test concentration by a dilution series.

In test [1] the test system is HB3. Summed up: (§1)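 Quantitative HTS: compounds pinned into medium, infected erythrocytes added (0.3% parasitemia, 2.5% hematocrit), 72 h culture at 37 C under 5% CO2. Saponin/Triton lysis with SYBR Green I, overnight RT, then fluorescence read.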
The subject of test [2] is ICS. Summed up: as §1
Test [3] deals with JCK. Summed up: as §1
Test [4] relates to N140. Summed up:
as §1

In test [5] the test system is P93_24. Summed up: as §1
In test [6] the test system is P94_40. Summed up: as §1
Test [7] deals with PAD. Summed up:
as §1

For test [8], the system named is PC15. Summed up:
as §1

The subject of test [9] is PC26. Summed up: as §1
Test [10] concerns PC49. Summed up:
as §1

Inconclusive results are not listed. Active and inactive are the calls of the source. The call rests on the fitted dose curve; in most records, active means well fitted inhibition curve with a large enough effect; inconclusive means small, poorly fitted or top-dose-only effect; inactive means flat fitted curve, though single readings scatter.
Potency means the concentration at half of the fitted maximal effect.

Take `CO[C@H]1C[C@@H]2CC[C@@H](C)[C@@](O)(O2)C(=O)C(=O)N2CCCC[C@H]2C(=O)O[C@H]([C@H](C)C[C@@H]2CC[C@@H](OCCO)[C@H](OC)C2)CC(=O)[C@H](C)/C=C(\C)[C@@H](O)[C@@H](OC)C(=O)[C@H](C)C[C@H](C)/C=C/C=C/C=C/1C`: the Potency is 2000 nM (active) in test [1]; 501 nM (active) in test [2]; 10000 nM (active) in test [3]; 1000 nM (active) in [4]; 1410 nM (active) in [5]; 2000 nM (active) in test [6]. For the same compound, the Potency in test [7] was 1410 nM (active); in test [8] it was 3160 nM (active); in test [9] it was 2130 nM (active); in [10], 5010 nM (active).

For `CCCC(=O)O[C@]1(C(=O)CCl)[C@H](C)C[C@@H]2[C@H]3CCC4=CC(=O)C=C[C@]4(C)[C@@]3(F)C(=O)C[C@@]21C`, the Potency was 2820 nM (active) in test [1]; 3550 nM (active) in test [2]; 10000 nM (active) in test [3]; 3160 nM (active) in test [4]; 3980 nM (active) in test [5]; 4470 nM (active) in test [6]. The Potency in test [7] was 4470 nM (active); in test [8], 3550 nM (active); in [9], 3010 nM (active); in test [10] it was 10000 nM (active).

For the compound `CCCCCCC(O)C/C=C/CCCCCCCC(=O)O` (stereo not drawn), the Potency entry in [1], in test [2], in test [3], in test [4], in [5] and in [6] was “inactive” each time. The Potency result in [7], in test [8], in [9] and in [10] was “inactive” throughout.

For `Cc1ccccc1`, the Potency result in [1], in test [2], in test [3], in test [4], in test [5] and in test [6] was “inactive” in each case. The Potency result in test [7], in [8], in [9] and in test [10] was “inactive” throughout.

Take `COC(=O)CCC(=O)CN`: the Potency entry in [1], in test [2], in [3], in [4], in [5] and in test [6] was “inactive” each time. Further, the Potency result in test [7], in test [8], in test [9] and in test [10] was “inactive” in each case.

In the case of `C[C@@H]1CCC2[C@@H](C)[C@@H](O)O[C@@H]3O[C@@]4(C)CC[C@@H]1[C@@]23OO4` (stereo partly drawn), the Potency is 2.8 nM (active) in [1]; 1 nM (active) in [2]; 10000 nM (active) in test [3]; 1.6 nM (active) in test [4]; 1 nM (active) in test [5]; 1 nM (active) in [6]. For the same compound, the Potency is 1.4 nM (active) in [7], 0.9 nM (active) in test [8], 2.7 nM (active) in [9] and 0.3 nM (active) in test [10].

For the compound `CCCCCCCC(=O)O`, the Potency entry in [1], in test [2], in [3], in test [4], in test [5] and in test [6] was “inactive” in each case. The Potency result in test [7], in test [8], in test [9] and in [10] was “inactive” throughout.

In the case of `CCCCCCCCCCCCCCCC(=O)OCC(COC(=O)CCCCCCCCCCCCCCC)OC(=O)CCCCCCCCCCCCCCC`, the Potency result in test [1], in test [2], in test [3], in test [4], in [5] and in test [6] was “inactive” throughout. Also, the Potency entry in test [7], in test [8], in [9] and in [10] was “inactive” each time.

In the case of `COC(F)(F)C(Cl)Cl`, the Potency result in [1], in [2], in [3], in test [4], in test [5] and in test [6] was “inactive” throughout. Also, the Potency entry in test [7], in test [8], in test [9] and in test [10] was “inactive” throughout.

Turning to `O=S(=O)(O)c1ccc2c(N=Nc3ccc(S(=O)(=O)O)c4ccccc34)c(O)c(S(=O)(=O)O)cc2c1`, the Potency result in test [1], in test [2], in [3], in [4], in [5] and in test [6] was “inactive” each time. The Potency result in test [7], in [8], in [9] and in [10] was “inactive” in each case.

`CCCCCCCCCCCC[n+]1ccc2ccccc2c1`: the Potency in test [1] was 2510 nM (active); in [2] it was 447 nM (active); in [3], 12600 nM (active); in test [4] it was 708 nM (active); in [5], 631 nM (active); in test [6], 891 nM (active). Besides, the Potency in [7] was 2000 nM (active); in test [8] it was 2240 nM (active); in [9] it was 953 nM (active).

With `O=C1C(=O)c2ncccc2-c2cccnc21`, the Potency in test [1] is 1000 nM (active); in [2] it was 631 nM (active); in [3] it was 10000 nM (active); in test [4] it was 1260 nM (active); in [5], 891 nM (active); in test [6] it was 794 nM (active). In addition, the Potency in test [7] was 794 nM (active); in test [8], 891 nM (active); in [9] it was 1070 nM (active); in [10] it was 3550 nM (active).

In the case of `CCCC(=O)Nc1ncnc2c1ncn2C1OC2COP(=O)(O)OC2C1OC(=O)CCC` (stereo not drawn), the Potency result in [1], in test [2], in test [3], in test [4], in test [5] and in test [6] was “inactive” throughout. Also, the Potency entry in test [7], in [8], in [9] and in [10] was “inactive” each time.

`COC(=O)[C@H]1[C@H]2C[C@@H]3c4[nH]c5ccccc5c4CCN3C[C@H]2C[C@@H](OC(=O)c2cc(OC)c(OC)c(OC)c2)[C@@H]1OC`: the Potency was 794 nM (active) in [1]; 100 nM (active) in test [2]; 891 nM (active) in test [3]; 199 nM (active) in [4]; 126 nM (active) in test [5]; 316 nM (active) in [6]. For the same compound, the Potency is 251 nM (active) in [7], 447 nM (active) in [8], 269 nM (active) in [9] and 251 nM (active) in test [10].

`CCN(CC)Cc1cc(Nc2ccnc3cc(Cl)ccc23)ccc1O`: the Potency in test [1] was 35.5 nM (active); in test [2], 39.8 nM (active); in test [3] it was 89.1 nM (active); in test [4], 70.8 nM (active); in [5], 35.5 nM (active); in [6], 8.9 nM (active). Further, the Potency in test [7] is 31.6 nM (active); in test [8], 178 nM (active); in test [9], 161 nM (active); in [10] it was 100 nM (active).

With `Cc1ccccc1OCC(O)CNCCOc1ccc(C(N)=O)cc1` (stereo not drawn), the Potency result in [1], in test [2], in test [3], in test [4], in test [5] and in [6] was “inactive” each time. Besides, the Potency result in test [7], in [8], in test [9] and in test [10] was “inactive” throughout.

As for `O=S(=O)(O)O`, the Potency entry in test [1], in test [2], in [3], in [4], in [5] and in [6] was “inactive” each time. Besides, the Potency entry in test [7], in test [8] and in test [9] was “inactive” each time.
